Binding signal data for 9 sequences are collected here from paper PMC8384837, “Expanding the binding specificity for RNA recognition by a PUF domain”.

Residue numbers refer to the chain shown, from its start.

Common to all, as to experiment: yeast three-hybrid, YBZ-1, SC-Leu-His + 0.5 mM 3-AT, 4 days
Conditions in all cases: tags: N-Gal4 AD-HA kept; label: inside an RPR1-promoter hybrid RNA with tandem MS2 sites; ssRNA

In one assay the target is PUM1 PUF domain R5-DWW (Homo sapiens, UniProt Q14671 828-1176, C1007D;R1008W;Q1011W). In short, it runs like this:
(§1)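 The interaction score is the logarithmic change in variant frequency from input to selection. It uses log2, with a pseudocount of 1 for absent variants, and frequencies came from PCR-amplified, Illumina-sequenced repeat regions. The libraries were Pumilio-1 PUF domains randomized at the three base-contacting residues per repeat, co-expressed with matching RNA elements in strain YBZ-1 (LexA–MS2 coat fusion, HIS3 reporter). Plating lasted four days on SC-Leu (input) or SC-Leu-His + 0.5 mM 3-AT (selection).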

The target in another assay is PUM1 PUF domain R4-WGM (Homo sapiens, UniProt Q14671 828-1176, N971W;H972G;Q975M). The method, boiled down:
as §1

A further assay concerns the target PUM1 PUF domain R4-WSH (Homo sapiens, UniProt Q14671 828-1176, N971W;H972S;Q975H). The method, boiled down: as §1
Another assay has as its target T1, PUM1 PUF domain R6-IFQ (Homo sapiens, UniProt Q14671 828-1176, N1043I;Y1044F).
T1 sequence: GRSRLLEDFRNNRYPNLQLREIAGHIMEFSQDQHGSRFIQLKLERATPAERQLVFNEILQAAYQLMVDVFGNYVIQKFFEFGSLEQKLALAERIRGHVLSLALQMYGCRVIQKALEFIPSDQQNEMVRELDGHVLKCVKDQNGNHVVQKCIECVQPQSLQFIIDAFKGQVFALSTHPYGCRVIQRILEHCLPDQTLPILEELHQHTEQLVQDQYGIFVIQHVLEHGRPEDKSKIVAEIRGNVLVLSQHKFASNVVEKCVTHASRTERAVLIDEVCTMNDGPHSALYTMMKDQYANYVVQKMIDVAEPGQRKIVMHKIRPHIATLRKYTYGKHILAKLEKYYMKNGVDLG
In short, it runs like this:
as §1

The target in the next assay is PUM1 PUF domain R8-MHK (Homo sapiens, UniProt Q14671 828-1176, N1122M;Y1123H;Q1126K). The method, boiled down: as §1
The target in a further assay is PUM1 PUF domain R5-RST (Homo sapiens, UniProt Q14671 828-1176, C1007R;R1008S;Q1011T). The method, boiled down: as §1
The next assay addresses T2, PUM1 PUF domain R6-NWV (Homo sapiens, UniProt Q14671 828-1176, Y1044W;Q1047V).
T2 sequence: T1 sequence with I216N, F217W, Q220V
The method, boiled down: as §1

A further assay deals with PUM1 PUF domain R7-RAR (Homo sapiens, UniProt Q14671 828-1176, S1079R;N1080A;E1083R). The method, boiled down: as §1
A further assay deals with PUM1 PUF domain R1-TRR (Homo sapiens, UniProt Q14671 828-1176, S863T;Q867R). In short, it runs like this: as §1

For the sequence “GGCUAGAACUAGUGGAUCCCCCGGCGCCCGGCGGCUCGAGCCCGGGUAAGUGUGAAUAGUCUGCAUGCCGCCGGGCGCCAUGCCUGCAGGUCGACUCUAGAAAACAUG”, in the assay with PUM1 PUF domain R5-DWW, the binding signal is 5.08 log2 enrichment (interaction score).

On to “GGCUAGAACUAGUGGAUCCCCCGGCGCCCGGCGGCUCGAGCCCGGGUAAGUGUAUAUAGUCUGCAUGCCGCCGGGCGCCAUGCCUGCAGGUCGACUCUAGAAAACAUG”, for which the binding signal with PUM1 PUF domain R4-WGM was 2.85 log2 enrichment (interaction score); with PUM1 PUF domain R4-WSH it was 4.36 log2 enrichment (interaction score).

“GGCUAGAACUAGUGGAUCCCCCGGCGCCCGGCGGCUCGAGCCCGGGUAAGUGUAAAUAGUCUGCAUGCCGCCGGGCGCCAUGCCUGCAGGUCGACUCUAGAAAACAUG”: the values for the binding signal with PUM1 PUF domain R4-WSH, with PUM1 PUF domain R6-IFQ and with PUM1 PUF domain R8-MHK were 1.11 log2 enrichment (interaction score), 3.62 log2 enrichment (interaction score) and 2.63 log2 enrichment (interaction score), respectively.

Regarding “GGCUAGAACUAGUGGAUCCCCCGGCGCCCGGCGGCUCGAGCCCGGGUAAGUGUCAAUAGUCUGCAUGCCGCCGGGCGCCAUGCCUGCAGGUCGACUCUAGAAAACAUG”, in the assay with PUM1 PUF domain R5-RST, the binding signal was 2.91 log2 enrichment (interaction score).

For “GGCUAGAACUAGUGGAUCCCCCGGCGCCCGGCGGCUCGAGCCCGGGUAAGUGAAAAUAGUCUGCAUGCCGCCGGGCGCCAUGCCUGCAGGUCGACUCUAGAAAACAUG”, the binding signal with PUM1 PUF domain R6-NWV is 3.35 log2 enrichment (interaction score).

As for “GGCUAGAACUAGUGGAUCCCCCGGCGCCCGGCGGCUCGAGCCCGGGUAAGUCUAAAUAGUCUGCAUGCCGCCGGGCGCCAUGCCUGCAGGUCGACUCUAGAAAACAUG”, in the assay with PUM1 PUF domain R7-RAR, the binding signal is 1.83 log2 enrichment (interaction score).

With “GGCUAGAACUAGUGGAUCCCCCGGCGCCCGGCGGCUCGAGCCCGGGUAAGUUUAAAUAGUCUGCAUGCCGCCGGGCGCCAUGCCUGCAGGUCGACUCUAGAAAACAUG”, in the assay with PUM1 PUF domain R7-RAR, the binding signal was 4.56 log2 enrichment (interaction score).

With “GGCUAGAACUAGUGGAUCCCCCGGCGCCCGGCGGCUCGAGCCCGGGUAAGUGUAAAUCGUCUGCAUGCCGCCGGGCGCCAUGCCUGCAGGUCGACUCUAGAAAACAUG”, the binding signal with PUM1 PUF domain R1-TRR is 4.23 log2 enrichment (interaction score).

“GGCUAGAACUAGUGGAUCCCCCGGCGCCCGGCGGCUCGAGCCCGGGUAAGUGUAAAUUGUCUGCAUGCCGCCGGGCGCCAUGCCUGCAGGUCGACUCUAGAAAACAUG”: in the assay with PUM1 PUF domain R1-TRR, the binding signal is 3.12 log2 enrichment (interaction score).
